According to ChEMBL document CHEMBL5606460, “ASAP - DENV-2 NS2B-NS3 protease fluorescence single point” (2024):
Screen size: about 2,000 compounds; about 110 (5.5%) showed an effect of 50% or more. The entries come from a sample that favours strong results as a whole.

Target: Genome polyprotein (dengue virus type 2) (UniProt P29990)
[1] = Thailand/16681/1984, Concentration 25.0 uM, Number of replicates 1.0

## OB1CCc2c(cccc2N2CC[C@@H](O)C2)O1
Thailand/16681/1984, Concentration 49.5 uM, Number of replicates 2.0, Standard deviation 2.1653827241885084 %
  inhibition: -1.07%
Thailand/16681/1984, Concentration 99.01 uM, Number of replicates 2.0, Standard deviation 1.9510885480745654 %
  inhibition: -0.363%
Thailand/16681/1984, Concentration 198.0 uM, Number of replicates 2.0, Standard deviation 2.0113725552722737 %
  inhibition: 1.02%

## Cc1nnccc1Cn1cc(C2CCNCC2)c(C)n1
Thailand/16681/1984, Concentration 49.5 uM, Number of replicates 2.0, Standard deviation 1.059758229221688 %
  inhibition: -5.29%
Thailand/16681/1984, Concentration 99.01 uM, Number of replicates 2.0, Standard deviation 7.779121042682183 %
  inhibition: 2.01%
Thailand/16681/1984, Concentration 198.0 uM, Number of replicates 2.0, Standard deviation 1.1444678313445817 %
  inhibition: -3.21%

## Cc1cc(CO)c2cccc(C[C@H](NC(=O)[C@@H](N)c3ccsc3)C(=O)O)c2n1
Thailand/16681/1984, Concentration 49.95 uM, Number of replicates 2.0, Standard deviation 1.7977802295531586 %
  inhibition: 8.31%
Thailand/16681/1984, Concentration 99.9 uM, Number of replicates 2.0, Standard deviation 1.1856845832025373 %
  inhibition: 20.1%

## Cc1cc(CO)c2cccc(Cc3ccccc3NC(=O)c3ccno3)c2n1
Thailand/16681/1984, Concentration 49.95 uM, Number of replicates 2.0, Standard deviation 3.752588616330447 %
  inhibition: 3.29%
Thailand/16681/1984, Concentration 99.9 uM, Number of replicates 2.0, Standard deviation 1.45880155634974 %
  inhibition: 6.29%

## Cc1cccc(C)c1OC[C@H](C)NC(=O)C1CCN(c2ccc(C=O)cc2)CC1
[1]
  inhibition: 6.86%

## CCCN(C)C(=O)c1cc(Cl)ccc1NS(=O)(=O)c1ccc(Oc2ccccc2Cl)cc1
Thailand/16681/1984, Concentration 49.5 uM, Number of replicates 2.0, Standard deviation 0.9470295707961462 %
  inhibition: 75.9%
Thailand/16681/1984, Concentration 99.01 uM, Number of replicates 2.0, Standard deviation 0.4835625940830703 %
  inhibition: 88.8%
Thailand/16681/1984, Concentration 198.0 uM, Number of replicates 2.0, Standard deviation 0.2692812727579233 %
  inhibition: 93.4%

## CN(CCS(N)(=O)=O)C(=O)c1cc(Cl)ccc1NS(=O)(=O)c1ccc(Oc2ccccc2Cl)cc1
Thailand/16681/1984, Concentration 49.5 uM, Number of replicates 2.0, Standard deviation 3.051075775612508 %
  inhibition: 8.12%
Thailand/16681/1984, Concentration 99.01 uM, Number of replicates 2.0, Standard deviation 2.2523140974306535 %
  inhibition: 55.8%
Thailand/16681/1984, Concentration 198.0 uM, Number of replicates 2.0, Standard deviation 0.05978513602530914 %
  inhibition: 97.7%

## CN(c1ccc(Cl)cc1C(N)=O)S(=O)(=O)c1ccc(Oc2ccccc2Cl)cc1
Thailand/16681/1984, Concentration 49.5 uM, Number of replicates 2.0, Standard deviation 0.11551161483271621 %
  inhibition: 1.15%
Thailand/16681/1984, Concentration 99.01 uM, Number of replicates 2.0, Standard deviation 0.4161514072882 %
  inhibition: 3.78%
Thailand/16681/1984, Concentration 198.0 uM, Number of replicates 2.0, Standard deviation 1.5666270190069185 %
  inhibition: 5.59%

## CNC(=O)c1cc(Cl)ccc1N(C)S(=O)(=O)c1ccc(Oc2ccccc2Cl)cc1
Thailand/16681/1984, Concentration 49.5 uM, Number of replicates 2.0, Standard deviation 1.1912141654334696 %
  inhibition: -2.39%
Thailand/16681/1984, Concentration 99.01 uM, Number of replicates 2.0, Standard deviation 1.3706697565683075 %
  inhibition: -0.121%
Thailand/16681/1984, Concentration 198.0 uM, Number of replicates 2.0, Standard deviation 0.031456216092408736 %
  inhibition: 3.32%

## COCCCN(Cc1ccccc1)C(=O)C1CCN(c2ccc(C=O)cc2)CC1
[1]
  inhibition: 16.7%

## O=Cc1ccc(N2CCC(C(=O)Nc3cccc(OC(F)(F)F)c3)CC2)cc1
[1]
  inhibition: 12.8%

## O=Cc1ccc(N2CCC(C(=O)N3CCN(c4ncc(C(F)(F)F)cc4Cl)CC3)CC2)cc1
[1]
  inhibition: -1.15%

## CSCC(=O)Nc1ccc(Cl)c2cccnc12
Thailand/16681/1984, Concentration 49.95 uM, Number of replicates 2.0, Standard deviation 4.284996583998793 %
  inhibition: -8.76%
Thailand/16681/1984, Concentration 99.9 uM, Number of replicates 2.0, Standard deviation 5.022059659232943 %
  inhibition: -8.17%

## Cc1c(C(=O)NCc2ccc(Cl)cc2OCCO)ccc(O)c1NC(=O)c1ccncc1F
Thailand/16681/1984, Concentration 49.5 uM, Number of replicates 2.0, Standard deviation 1.9465984757153059 %
  inhibition: -3.14%
Thailand/16681/1984, Concentration 99.01 uM, Number of replicates 2.0, Standard deviation 1.7394020396248402 %
  inhibition: -2.65%
Thailand/16681/1984, Concentration 198.0 uM, Number of replicates 2.0, Standard deviation 1.2400320592735166 %
  inhibition: 0.351%

## Cc1c(Br)cccc1NC(=O)C1CCN(c2ccc(C=O)cc2)CC1
[1]
  inhibition: 13%

## Cc1nc(NC(=O)C2CCN(c3ccc(C=O)cc3)CC2)ccc1Br
[1]
  inhibition: 12.1%

## O=Cc1ccc(N2CCC(C(=O)Nc3cccc(Br)n3)CC2)cc1
[1]
  inhibition: 92.6%

## O=Cc1ccc(N2CCC(C(=O)Nc3cccc4ccc(O)cc34)CC2)cc1
[1]
  inhibition: 35.2%

## O=Cc1ccc(N2CCC(C(=O)Nc3ccc(Br)cc3O)CC2)cc1
[1]
  inhibition: 31.4%

## O=Cc1ccc(N2CCC(C(=O)Nc3ncc(Br)cc3O)CC2)cc1
[1]
  inhibition: 52.8%

## Cc1ccc2cccc(NC(=O)C3CCN(c4ccc(C=O)cc4)CC3)c2n1
[1]
  inhibition: 50.9%

## O=Cc1ccc(N2CCC(C(=O)Nc3cccc(C(F)(F)F)n3)CC2)cc1
[1]
  inhibition: 13.5%

## O=Cc1ccc(N2CCC(C(=O)Nc3ncc(F)cc3Br)CC2)cc1
[1]
  inhibition: 10.9%

## COC(=O)c1cccc(C(=O)Nc2ccncc2C)c1
Thailand/16681/1984, Concentration 49.5 uM, Number of replicates 2.0, Standard deviation 0.22567664905073445 %
  inhibition: -4.08%
Thailand/16681/1984, Concentration 99.01 uM, Number of replicates 2.0, Standard deviation 0.2045809712592737 %
  inhibition: -3.74%
Thailand/16681/1984, Concentration 198.0 uM, Number of replicates 2.0, Standard deviation 1.3054913833669988 %
  inhibition: -2.98%

## C[C@@H](c1ccccc1)N(CC1CC1)C(=O)C1CCN(c2ccc(C=O)cc2)CC1
[1]
  inhibition: 13.8%

## O=C(c1csc([C@H]2CCCNC2)n1)N1CC[C@H](c2cccnc2)C1
Thailand/16681/1984, Concentration 49.5 uM, Number of replicates 2.0, Standard deviation 1.7251582592894925 %
  inhibition: -0.499%
Thailand/16681/1984, Concentration 99.01 uM, Number of replicates 2.0, Standard deviation 2.248532513594862 %
  inhibition: 1.01%
Thailand/16681/1984, Concentration 198.0 uM, Number of replicates 2.0, Standard deviation 1.6393165928155962 %
  inhibition: 2.41%
